The values that follow come from PubChem BioAssay (NCI).

Compounds without any hit were thinned out: in the full panel of roughly 79,000, 15% have a hit. A number with no mark means an inactive call. Activity calls are given as the source filed them. No stated cut-off is given here; in the data, active means growth inhibition above about 70%; inactive means the rest. Where a SMILES comes first, the peptide text is derived from it. [ ]: non-standard residue; d: D form. The star is where a group is joined. mTyr = N[CH](Cc1cccc(O)c1)C(=O)O; Cbz = O=C(OCc1ccccc1)*; OBn = c1ccc(CO*)cc1

A short description of the assay: NCI Yeast Anticancer Drug Screen. Data for the sgs1 mgt1 strain (AID 161).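 Further: 0% = growth of cultures given vehicle only.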 Particulars: S. cerevisiae sgs1 mgt1 strain, at 50.0 µM, active compounds read high. Put shortly:
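Genetically altered yeast, compound exposure, growth inhibition relative to vehicle.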
In the case of `CC12CCC(c3sc(N)c(C#N)c31)C2(C)C` (stereo not given), the growth inhibition is 34.5%.
The same measure for `O=C1/C(=C/c2cccc(F)c2)CCCc2ccccc21`: 82.5% (active).
`CC(=O)N[C@H]1CC[C@H]2[C@@H]3CCC4=CC(=O)CC[C@]4(C)[C@H]3CC[C@]12C`: the growth inhibition is 94.2% (active).
The same measure for `C/C(=N/O)c1ccc2c(c1)C(=NO)c1cc(/C(C)=N/O)ccc1-2`: 94.2% (active); for `Cc1cccc(N2C(c3ccccc3)c3ccc(C)cc3NS2=O)c1` (stereo not given): 99.1% (active); for `[Pt].c1ccc(P(CCP(CCP(c2ccccc2)c2ccccc2)CCP(c2ccccc2)c2ccccc2)c2ccccc2)cc1`: 80% (active).
The result for `Cc1cc(I)ccc1NC(=S)Nc1ccccc1F` reads 86.5% (active).
The same measure for `FC(F)(F)c1ccccc1NC(=S)SCc1ccc(Cl)cc1`: 99.2% (active); for `COC(=O)C1(C)CC2C(C)(CCC3(C)C4=CC=C5C(=CC(=O)C(O)=C5C)C4(C)CCC23C)CC1O` (stereo not given): 90.3% (active).
`CC1CCC(=NNC(N)=O)CC1` (stereo not given): the growth inhibition is 2.45%.
`CCOC(=O)C(NS(=O)(=O)c1ccccc1)(C(F)(F)F)P(=O)(OCC(C)C)OCC(C)C` (stereo not given): the growth inhibition is 96.2% (active).
The same measure for `O=[N+]([O-])c1ccc(/C=N/NC2=CS(=O)(=O)C=C2)cc1`: 8.4%; for `CC(C)c1ccc2c(c1)CCC1C(C)(CNC(=O)S)CCCC21C.[Zn+2]` (stereo not given): -10.6%; for `Cc1ccc(N=Nc2sc(N)nc2C)cc1C`: 14.1%.
On to `CC(C)(C)C1CCC2c3c([nH]c4ccccc34)C3C(=O)N(c4ccc(C(=O)O)cc4)C(=O)C3C2C1` (stereo not given), for which the growth inhibition was 98.5% (active).
The same measure for `O=C(CBr)Nc1ccc(Cc2ccc(NC(=O)CBr)cc2)cc1`: 98.2% (active); for `O=c1[nH]c2c([N+](=O)[O-])cc(Cl)cc2nc1/C=C(\O)c1ccc(Cl)cc1`: 95.3% (active).
In the case of `CCOC(=O)C1=C(N)N(S(=O)(=O)c2ccc(C)cc2)CCC(C(=O)OC)=C1`, the growth inhibition was 82% (active).
The result for `CC(C)=CC(=O)OC(CCCc1ccccc1)c1ccc2c(c1)OCO2` (stereo not given) reads -4.75%; that for `OCCN(CCO)c1cc(/C=C/c2ccnc3ccccc23)nc2ccccc12`, 28.6%.
Take `CCCCCCCCCCCC(=O)OCC1CO1` (stereo not given): the growth inhibition is 24.6%.
The same measure for `CCCCCCCCCCCCCCCCCC1=NCCN1`: 42%; for `CC(=O)OCC1OC(OC2C=C(O[Si](C)(C)C)C[C@H]3C(=O)C=CC(=O)[C@@H]23)C(OC(C)=O)C(OC(C)=O)C1OC(C)=O` (stereo not given in full): 31.4%.
In the case of `C[C@]12CC[C@H]3[C@@H](CCC4=CC(=O)CC[C@@]43C)[C@@H]1CC[C@@H]2C(=O)C=O`, the growth inhibition is 71% (active).
The result for `CCCCCC(O)C(C)CO` (stereo not given) reads -4.2%; that for `CC(=O)Oc1ccc(-c2ccccc2)cc1Br`, 91.5% (active).
Take `COC(=O)C(Cc1cccc(O)c1)NC(=O)C(CC(=O)OCc1ccccc1)NC(=O)OCc1ccccc1` (stereo not given) (Cbz-Asp(OBn)-[mTyr]-OMe; configuration not given here): the growth inhibition was 85.7% (active).
The same measure for `CCC(CO)Nc1nc2cc(Br)ccc2c2ccc(Br)cc12` (stereo not given): 96.2% (active).
The result for `Cc1cc(Br)ccc1NC(=O)/C=C/C(=O)O` reads 17.4%; that for `CCO/C=C1N=C(/C=C/c2ccccc2Cl)OC/1=O`, 50.2%.
Turning to `O=S(=O)(Nc1ccccc1C(F)(F)F)c1ccc(F)cc1`, the growth inhibition was 56.4%.
The same measure for `N#CSCC(=O)c1ccc2ccccc2c1`: 93.5% (active); for `O=[N+]([O-])/C(Cl)=C(\Nc1ccccc1)C(Cl)=C(Cl)Cl`: 88.8% (active).
The same measure for `C/C(=N/NC(=O)c1ccccc1S(N)(=O)=O)C(CN1CCCCC1)C(C1=C(O)C2C=CC=CC2OC1=O)c1ccccc1` (stereo not given): 91% (active); for `N#Cc1c([N+](=O)[O-])cc(C(F)(F)F)cc1[N+](=O)[O-]`: 99.5% (active).
The result for `CCCCCCCCCCCCO` reads 60.8%; that for `S=C(N/N=C/c1ccccn1)N1CC2CCC(CC2)C1`, 92% (active); that for `ClC1(c2ccccc2)c2ccccc2-c2ccccc21`, 83.9% (active).
On to `Cc1ccc(SCC#CC#CCS(=O)c2ccc(C)cc2)cc1` (stereo not given), for which the growth inhibition is 97.8% (active).
The result for `CCCCCCCOc1ccc(C=O)cc1OC` reads 38.6%.
